# Compounds with a hit are over-represented: about 2.5% of the library has one in this group of screens.
# PHOSPHO1 inh: PubChem AID 1565 | Phosphoethanolamine/phosphocholine phosphatase (Homo sapiens), Q8TCT1 | recombinant PHOSPHO1, absorbance phosphatase assay | inhibition, % at 13.3 µM | hit rate 1.1% among 290,000; in the data active = inhibition above about 60%
# p97 ATPase inh: inhibitors of human p97 ATPase, primary screen, biochemical; recombinant p97 ATPase, Kinase-Glo ATP luminescence, 3 h; Transitional endoplasmic reticulum ATPase (Homo sapiens), P55072; inhibition, % at 8 µM; AID 1481, 2009; hit rate 0.42% among 220,000; in the data active = inhibition above about 15%;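 also: 0% = DMSO vehicle and 100% = wells lacking enzyme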
# Target sequence (P55072 whole entry, looked up): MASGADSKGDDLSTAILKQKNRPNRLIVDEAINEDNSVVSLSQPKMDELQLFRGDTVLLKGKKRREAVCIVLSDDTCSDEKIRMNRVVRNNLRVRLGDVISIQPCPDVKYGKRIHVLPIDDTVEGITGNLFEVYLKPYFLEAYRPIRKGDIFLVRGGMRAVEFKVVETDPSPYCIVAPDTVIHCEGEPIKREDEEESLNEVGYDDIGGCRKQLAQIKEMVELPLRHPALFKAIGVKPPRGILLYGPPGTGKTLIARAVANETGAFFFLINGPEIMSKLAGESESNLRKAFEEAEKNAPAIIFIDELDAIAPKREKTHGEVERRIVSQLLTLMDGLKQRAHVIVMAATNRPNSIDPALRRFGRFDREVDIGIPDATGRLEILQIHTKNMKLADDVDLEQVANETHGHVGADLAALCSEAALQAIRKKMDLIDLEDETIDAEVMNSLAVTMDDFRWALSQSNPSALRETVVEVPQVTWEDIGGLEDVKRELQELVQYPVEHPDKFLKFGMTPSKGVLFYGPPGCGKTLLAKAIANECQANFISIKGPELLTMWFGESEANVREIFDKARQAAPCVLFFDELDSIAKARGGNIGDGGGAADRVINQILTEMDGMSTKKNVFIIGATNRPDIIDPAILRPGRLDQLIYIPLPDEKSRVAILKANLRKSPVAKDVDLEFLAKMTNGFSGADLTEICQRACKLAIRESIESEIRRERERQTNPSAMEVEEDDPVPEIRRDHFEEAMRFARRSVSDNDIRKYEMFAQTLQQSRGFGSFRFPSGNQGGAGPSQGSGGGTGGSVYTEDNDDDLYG
# G6PDH counter: L. mesenteroides G6PDH inhibitors, counter-screen for G6PDH-coupled screening assays, biochemical, Leuconostoc mesenteroides enzyme; hit rate 0.12% among 200,000; Purified L. mesenteroides G6PDH, diaphorase/resazurin coupled fluorescence, 45 min; inhibition, % at 5 µM; in the data active = inhibition above about 50%
# SUMO HTRF inh: inhibitors of in vitro SUMOylation cascade, primary screen, biochemical, HTRF, uHTS; hit rate 0.36% among 290,000; SUMO-conjugating enzyme UBC9 (Homo sapiens), P63279; HTRF SUMOylation assay, SAE1/SAE2 + UBC9; inhibition, % at 35 µM; in the data active = inhibition above about 50%, passing the limit was not always enough; inconclusive = no clear call, values can overlap the other calls
# HDAC3 inh: HDAC3 deacetylase inhibitors, primary screen, biochemical, fluorescence, cell-free homogeneous; recombinant HDAC3, fluorogenic peptide/trypsin coupled; inhibition, % at 8.3 µM; AID 2718, 2010; hit rate 0.15% among 320,000; in the data active = inhibition above about 26%, passing the limit was not always enough; inconclusive = no clear call, values can overlap the other calls
# PfM18AAP inh: PfM18AAP inhibitors, malaria aminopeptidase, primary screen, biochemical, QFRET, recombinant enzyme. hit rate 1.2% among 290,000. AID 1822, 2009. inhibition, % at 7.35 µM. H-Glu-NHMec fluorogenic cleavage;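 active = inhibition above the campaign mean inhibition over all tested compounds plus 3 SD, cut at about 28% in these data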;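 also: 0% = plate median of test compound wells and 100% = 2 mM ZnCl2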
# p97 confirm: p97 ATPase inhibitors, retest, confirmation, biochemical | hit rate 44% among 760 | inhibition, % at 8 µM | shares compounds with p97 ATPase inh | AID 1517, 2009 | recombinant p97 ATPase, Kinase-Glo ATP luminescence;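 active = percent inhibition of p97 ATPase above a set limit, the primary screen's mean plus 3 SD, cut at about 15% in these data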;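 also: 0% = DMSO wells and 100% = wells lacking p97 protein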
# The depositor's hits bear a star; ? = inconclusive; / = no result given.
SMILES,PHOSPHO1 inh,p97 ATPase inh,G6PDH counter,SUMO HTRF inh,HDAC3 inh,PfM18AAP inh,p97 confirm
Cc1ccc(OCC(=O)Nc2ccc(C(N)=O)cc2)cc1,26,/,/,5,2,-1,/
N#Cc1cc2ccc(N3CCOCC3)cc2cc1C#N,3,15*,48,89,1,-6,19*
COc1cccc(/C=C2\NC(=O)NC2=O)c1O,35,/,/,-9,0,10,/
COc1ccc(Nc2nnc(SCC3CCCO3)s2)cc1 (centres undefined),28,-2,-1,10,1,-7,/
c1ccc2oc(-c3ccn[nH]3)cc2c1,12,4,/,22,-1,-22,/
Cc1cc(/C=C2\SC(=S)NC2=O)c(C)n1-c1cccc(O)c1,4,18*,/,24,6,23,16*
COc1ccc(C(c2c(C)[nH]n(-c3ccccc3)c2=O)c2c(C)[nH]n(-c3ccccc3)c2=O)cc1OC,-12,30*,12,87,4,11,5
Cc1cc(/C=C2\SC(=S)NC2=O)c(C)[nH]1,38,15*,4,69,2,10,13
CCc1nnc(NS(=O)(=O)c2ccc(NC(=S)Nc3ccc(F)cc3)cc2)s1,12,17*,2,0,2,-7,3
CC(C)(C)OC(=O)N/N=C/c1cccn1-c1ccc([N+](=O)[O-])cc1,2,16*,/,12,10,1,13
CCCCC(=Nc1ccc(N)cc1)C1=C(O)C(C(=O)OC)C(C)(C)CC1=O (centres undefined),3,18*,5,36,12,19,9
CC(C)Cn1c(-c2nn(C)cc2Cl)n[nH]c1=S,-71,1,1,-15,6,12,/
CC(C)(C)NC(=O)C(c1ccncc1)N(Cc1cccs1)C(=O)c1csnn1 (centres undefined),-5,2,/,4,1,7,/
COC(=O)c1c(NC(=O)/C=C/C(=O)O)sc(Cc2ccccc2)c1C,-9,15*,-10,19,4,-2,23*
Cc1c(NS(=O)(=O)c2ccc(S(=O)(=O)c3ccccc3)s2)c(=O)n(-c2ccccc2)n1C,-23,16*,/,18,11,-1,17*
O=C(Cc1ccc(Cl)cc1)Nc1ccc(NC(=O)c2cccs2)cc1,-28,15*,1,34,5,-19,12
Cc1ccc(C(=O)NC(=C(Cl)Cl)S(=O)(=O)c2ccc(Cl)cc2)cc1,30,17*,2,3,6,11,23*
Cc1ccc2nc(/C(C#N)=C/c3ccccc3C(=O)O)[nH]c2c1,3,/,/,14,0,3,/
O=c1cc(O)n(C2CCCCCC2)c(=O)[nH]1,1,/,/,6,6,9,/
O=C(O)CSc1c(-c2ccccc2)[nH]c2ccccc12,-5,16*,2,8,0,1,17*
COc1ccc(C(=O)NNC(=O)CCc2ccccc2OC)cc1,-1,/,/,4,-3,-3,/
O=C(Cc1cccs1)Nc1nnc(SCC(=O)N2CCCCC2)s1,-79,3,5,2,0,5,/
O=C(NC(=C(Cl)Cl)S(=O)(=O)c1ccc(Cl)cc1)c1ccccc1,3,25*,/,6,-2,10,27*
COc1cc(CNc2ccc(O)cc2)cc(Br)c1OCc1ccccc1F,-16,15*,-17,91*,8,16,5
COc1ccc(-c2nnc(SCC(=O)NCc3cccs3)n2C)cc1,14,-1,3,3,-5,1,/
SMILES,PHOSPHO1 inh,p97 ATPase inh,G6PDH counter,SUMO HTRF inh,HDAC3 inh,PfM18AAP inh,p97 confirm
Cc1[nH]c(C)c(S(=O)(=O)N2CCN(c3ccccc3F)CC2)c1C(=O)N1CCCCC1,7,/,/,12,-2,-1,/
O=C1NCCCC2c3cc(O)c4ccccc4c3OC12N1CCCCC1 (centres undefined),50,34*,56*,56*,3,10,14
Cc1ccc(-c2ccc(=O)n(CC(=O)NCCN(CC(C)C)CC(C)C)n2)cc1,28,/,/,0,-4,0,/
Nc1c(C(=O)OCC2CCCO2)c2nc3ccccc3nc2n1C1CCCC1 (centres undefined),14,17*,3,27,-1,1,5
Cc1ccc(/C=C/C2=Cc3c(sc(NC(=O)CSc4n[nH]c(N)n4)c3C#N)C(C)(C)C2)o1,-95,19*,9,70*,-8,22,22*
CCn1c(CN2CCOCC2)nnc1SCC(=O)Nc1cccc(C)c1,43,/,/,13,-2,-14,/
COc1ccccc1-c1nnc(Sc2nc([N+](=O)[O-])nn2C)o1,-2,16*,-6,3,6,7,24*
Oc1oc(-c2ccccc2)nc1C=Nc1ccccc1,29,3,12,19,11,2,/
CC(C)c1ccc(C2CC(=O)N3CN(Cc4ccco4)CSC3=C2C#N)cc1 (centres undefined),26,5,23,19,?,10,/
O=C(Nc1cccc2nsnc12)c1ccc(-c2cccc(Cl)c2)o1,27,18*,13,60*,15,-27,5
Cc1ccc(C)c(NC(=O)c2cnc3n(c2=O)CCS3)c1,16,29*,11,12,-1,4,20*
COC(=O)c1c(NC(=O)CSc2nnc(CNc3ccc(Cl)cc3)o2)sc(C)c1C,30,-2,-6,-20,1,2,/
CCC(=O)Nc1nc(NCc2ccccc2OC)n(-c2ccccc2)n1,38,/,/,-6,2,-2,/
COc1ccc(/C=N/Nc2nncc3ccccc23)cc1,8,1,-14,15,1,-1,/
CCCc1ccc(-c2cc(C(=O)NN3CCOCC3)c3ccccc3n2)cc1,27,-1,6,21,-6,-7,/
Cc1[nH][nH]c(=O)c1C(c1ccc(-c2ccc(Cl)c(C(=O)O)c2)o1)c1c(C)[nH][nH]c1=O,24,16*,33,96,/,2,35*
COC(=O)c1ccccc1-c1ccc(C(c2c(C)[nH][nH]c2=O)c2c(C)[nH][nH]c2=O)o1,-8,20*,19,97,2,23,6
COc1cccc(-c2ccc(NC(=O)C3CCCN(Cc4ccc(CO)o4)C3)cc2)c1 (centres undefined),-10,/,/,9,14,3,/
OCCCNc1c2ccccc2nc2ccccc12,/,/,/,15,-3,-8,/
O=[N+]([O-])c1ccc(C(O)C(CO)NC(=S)Nc2ccccc2)cc1 (centres undefined),28,16*,/,25,-13,1,9
CC1CCCCC12NC(=O)N(CC(=O)NNC(=O)c1ccc(Br)cc1)C2=O (centres undefined),/,/,/,/,1,/,/
